# Bioassay records: PubChem BioAssay, National Center for Advancing Translational Sciences (NCATS)
# MCF10A rerep – induces DNA re-replication in MCF 10a normal breast cells; MCF 10A DNA re-replication, Hoechst nuclear intensity, 48 h; Potency, µM (top dose mostly 46.1 µM), inactives show at the highest dose activity, positive = re-replication, usual class: activators; 2.9% of 350,000 active; note: % of control where 0% means no effect; nearly all actives have a fitted effect of over 50% in size
# KB-V1 MDR tox – kills drug-selected multidrug resistant KB-V1 cells. KB-V1 MDR cells viability, CellTiter-Glo, 72 h. Potency, µM (doses to about 46.1 µM), hits mostly cytotoxic. 3.4% of 400,000 active. AID 1347076; note: % is set by controls: 0 for no effect and ±100 for the full control effect; nearly all actives have a fitted effect of over 60% in size
#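 Drug-selected KB-V1 cells, grown in DMEM lacking phenol red with 10% FBS, receive compound titrations; after three days at 37 degrees C, surviving cell ATP is quantified by CellTiter-Glo luminescence and responses normalized and curve-fitted.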
# RORg inh – ROR gamma (mouse) transcription inhibition; P51450; 5.4% of 310,000 active; Drosophila S2 Gal4-RORgamma UAS-luciferase reporter, 20 h; Potency, µM (highest dose often 53.6 µM), inactives show top-dose activity change, negative = inhibition, usual class: inhibitors; note: % is set by controls: 0 for no effect and ±100 for the full control effect; nearly all actives have a fitted effect of over 60% in size
# Target sequence (P51450 whole entry, looked up, the tested form may be a part): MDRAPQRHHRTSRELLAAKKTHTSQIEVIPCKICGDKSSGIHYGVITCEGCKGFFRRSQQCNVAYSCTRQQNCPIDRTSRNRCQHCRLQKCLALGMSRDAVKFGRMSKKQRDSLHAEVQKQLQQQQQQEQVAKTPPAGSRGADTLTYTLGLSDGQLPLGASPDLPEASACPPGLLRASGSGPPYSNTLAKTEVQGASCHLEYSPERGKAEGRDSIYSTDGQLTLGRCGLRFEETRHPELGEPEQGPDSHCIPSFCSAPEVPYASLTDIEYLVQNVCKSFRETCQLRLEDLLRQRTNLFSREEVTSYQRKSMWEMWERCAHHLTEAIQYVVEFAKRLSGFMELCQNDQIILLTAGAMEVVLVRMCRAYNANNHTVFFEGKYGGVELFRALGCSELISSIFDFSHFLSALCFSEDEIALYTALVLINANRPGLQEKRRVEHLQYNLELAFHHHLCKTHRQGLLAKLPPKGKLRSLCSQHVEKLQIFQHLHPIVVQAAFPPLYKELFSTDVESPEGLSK
#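 Luminescence from a UAS-regulated Photinus luciferase reporter in stably transfected Drosophila Schneider cells is measured; decreased signal marks ROR gamma inhibition. Fusion expression is induced by 700 uM copper sulfate for 20 hr.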
# SW480 rerep – induces DNA re-replication in SW480 colon adenocarcinoma cells; SW480 DNA re-replication, Hoechst DNA content imaging, 48 h; Potency, µM (series often up to 46.1 µM), inactives show at the top dose re-replication activation, usual class: activators; 1.8% of 340,000 active; AID 624297; note: % of control where 0% means no effect; nearly all actives have a fitted effect of over 55% in size
#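 Compounds, transferred as 23 nL by pin tool, were incubated with cells for 48 hr; DNA content per nucleus was then quantified by Hoechst staining and fluorescence plate imaging.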
# Gal4-VP16 FLuc – inhibits Gal4-VP16 luciferase reporter, ROR gamma counter-screen; Drosophila S2 Gal4-VP16 UAS-luciferase, luminescence, 20 h; Potency, µM (doses to about 53.6 µM), without a hit: at the top dose activity, negative = inhibition, actives largely listed as inhibitors; 3.5% of 310,000 active;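 note: Gal4-VP16 expression switched on by copper sulfate through the metallothionein promoter; % is set by controls: 0 for no effect and ±100 for the full control effect; nearly all actives have a fitted effect of over 50% in size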
# KB-3-1 cytotox – KB-3-1 parental cell cytotoxicity; KB-3-1 viability, CellTiter-Glo ATP luminescence, 72 h; Potency, µM (top dose mostly 46.1 µM), most hits filed as cytotoxic; 1.4% of 400,000 active; note: % is set by controls: 0 for no effect and ±100 for the full control effect; nearly all actives have a fitted effect of over 60% in size
#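 Cytotoxicity in the drug-sensitive parental line KB-3-1 was scored as loss of CellTiter-Glo luminescence following 72 h incubation with compound. Values come from curve fitting of normalized concentration-response data.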
# An asterisk follows results filed as active; i = inactive; ? = inconclusive; . = not tested or not shown; [ ] = another dose, or the depositor's remark. This is a sample that favours compounds with a hit; in the whole collection about 10% have one here. Calls come from the whole dose curve; as a rule, active = well fitted curve in the direction sought with a large enough effect; inconclusive = small, poorly fitted or top-dose-only effect, or another doubt; inactive = no such curve, though single readings can be large; an effect the other way counts as inactive or inconclusive. Potency is the fitted concentration of half-maximal effect.
SMILES,MCF10A rerep,KB-V1 MDR tox,RORg inh,SW480 rerep,Gal4-VP16 FLuc,KB-3-1 cytotox
Nc1nonc1-n1nnc(C(=O)N/N=C/c2ccc(OCc3cccc(Cl)c3)cc2)c1CN1CCCCC1,1%,i,10%,-2%,-1%,i
COC(=O)c1cc2occc2n1CC(=O)Nc1ccc(C(C)C)cc1,.,i,.,.,.,i
CCC1=Nc2cc(C(=O)NCc3ccco3)ccc2Sc2ccc(C)cc21,1.5µM*,0.16µM*,14%[10 µM],1µM*,8%,?
C/C(=N\NC(=O)c1cccc(S(=O)(=O)N2CCCC2)c1)c1cccs1,-3%,?,13µM*,-2%,?,i
CCOC(=O)C1=CCN(S(=O)(=O)c2ccccc2C)C1c1ccc(C)cc1 (stereo unspecified),.,i,.,.,.,i
C/C(CC(=O)N1CCCC1)=N\NC(=O)c1cc2ccccc2cc1O,1%,i,6.3µM*,?,?,?
COc1cc(/C=N/NC(=S)NCc2ccco2)cc(OC)c1OC,-2%,?,43%,-2%,?,i
COc1ccc(-n2cc(CNC(C)c3ccncn3)c(-c3cccc(F)c3)n2)cc1 (stereo unspecified),-15%,i,-17%,-9%,-9%,i
COc1cc(/C=N/N=C2/NC(=O)C(Cc3ccccc3)S2)ccc1O (stereo unspecified),18µM*,?,14µM*,28%,?,i
O=c1c2cc(NC(=S)NC3CCCCC3)ccc2nc2n1CCCCC2,47%,?,?,-9%,-8%,i
COc1ccc(CCNC(=O)c2cnc3sc(N4CCOCC4)nn3c2=O)cc1,.,i,.,.,.,i
O=C(N/N=C/c1cc(Br)c(Br)o1)C(O)c1ccccc1 (stereo unspecified),?,i,-1%,?,-9%,?
CCn1c(-c2csc3c2CCCC3)n[nH]c1=S,-6%,?,4µM*,-9%,4.5µM*,i
COc1ccc2c(c1)c(N1CCCC1=O)c(C(=O)Nc1cc(C)c(Cl)cc1OC)n2C,.,i,.,.,.,?
COc1cc(OC)c2c(-c3cccc(-c4ccoc4)c3)cc(=O)oc2c1,7.3µM*,i,.,?,.,i
Cc1cccc(-n2c(=S)[nH]c3sc4c(c3c2=O)CCc2ccccc2-4)c1,-21%,i,0.35µM*,2%,1.4µM*,i
Cc1ccc(Cl)cc1NC(=O)COCc1cc(-c2ccco2)on1,.,i,.,.,.,i
Cc1ccc2nc(/C=C/c3cccc(F)c3)ccc2c1,?,i,10µM*,3%,-18%,i
Cc1cccc2sc(N(CCCN(C)C)C(=O)CCc3ccccc3)nc12,?,16µM*,-30%,?,-5%,?
CCCC(=O)Nc1ccc(-c2nc3ncccc3o2)cc1C,.,i,.,.,.,i
Cc1cc(C)c(NC(=S)N(C)C)cc1C,0%,?,7.9µM*,-11%,-28%,i
COc1ccc2c(c1OC)C(=O)N1c3ccccc3C(=O)N(c3ccccc3F)C21 (stereo unspecified),?,5.8µM*,15%[0.365 µM],-5%[9.22 µM],.,i
CCOC(=O)c1cnc(-n2nc(C)cc2C)nc1Oc1ccc(C(=O)OC)cc1,22%,i,-22%,-88%,3%,i
O=C(Nc1ccc(-c2nc3ccccc3s2)cc1)C1=COCCO1,4%,i,2µM*,1%,4.5µM*,i
CN1C(=O)/C(=C/c2cc(C(C)(C)C)c(O)c(C(C)(C)C)c2)NC1=S,13%,i,7.1µM*,-1%,?,i
SMILES,MCF10A rerep,KB-V1 MDR tox,RORg inh,SW480 rerep,Gal4-VP16 FLuc,KB-3-1 cytotox
CCCCSCc1nc2ccccn2c1Br,1%,i,11µM*,-5%,-5%,i
CCn1c(-c2cccc(S(=O)(=O)N3CCCC3)c2)n[nH]c1=S,1%,?,?,-29%,-1%,i
CCc1[nH]c(=O)[nH]c1C(C)S(=O)(=O)c1ccc(C)cc1 (stereo unspecified),5%,i,14µM*,-31%,?,i
CC(=O)c1ccc2noc(-c3ccc(F)cc3)c2c1,-23%,i,-28%,-5%,1%,i
C=Cc1ccc(Cn2c(=O)n(-c3ccc(C)cc3)c(=O)c3c2c2cc(OC)ccc2n3C)cc1,.,i,.,.,.,i
Cc1cc(Br)ccc1NC(=O)c1ccccc1-c1ccccc1,-2%,13µM*,44%,27%,3%,i
CC(/C=C/c1ccccc1)=N\NC(N)=S,-4%,18µM*,0.56µM*,5%,2.2µM*,?
CCc1nc2ccc(C(=O)N(CC)CCN(C)C)cn2c1N(CC)C(=O)NCCc1ccccc1,.,i,.,.,.,i
O=C(CCn1[nH]c(=O)c2ccccc2c1=O)OC1CCCCC1,?,i,?,?,22µM*,i
CCc1nnc(NS(=O)(=O)c2ccc(NC(=O)c3ccccc3)cc2)s1,0%,i,-1%,-19%,0%,i
Fc1cccc(Cn2cc(C(=S)N3CCOCC3)c3ccccc32)c1,6%,i,?,-10%,-13%,i
CCOc1ccc(C(=O)OCc2cc(=O)n3nc(C(C)C)sc3n2)cc1,.,i,.,.,.,i
Cc1ccc(CC2S/C(=N/N=C/c3ccco3)NC2=O)cc1 (stereo unspecified),3%,i,1.4µM*,6%,11µM*,i
Cc1ccc(Cc2c(-c3ccc(Cl)cc3)nc3c(C)cc(Br)cn23)cc1,.,i,.,.,.,?
CN(C)S(=O)(=O)Oc1ccsc1C(=O)Nc1ccc(Cl)cc1,7%,i,-41%,11%,25µM*,i
O=C(c1cc(Cl)c(=O)n(Cc2ccc(Cl)cc2)c1)N1CCOCC1,-1%,21µM*,10%,-5%,-4%,i
O=C(O)CCCC(=O)NNc1nc(-c2ccccc2)c2cc(Cl)ccc2n1,2%,i,0%[1.91 µM],-8%,4%,i
Cc1nc(N2CCCCC2)sc1C(=O)c1ccc(SCCO)c([N+](=O)[O-])c1,?,15µM*,43%,29%,-5%,i
Cc1cccc(N(C(=O)CCC(=O)Nc2cc(C)on2)C(C(=O)NC2CCCC2)c2ccccc2)c1 (stereo unspecified),-1%,?,?,3%,7%,i
CCn1c2ccccc2c2nnc(SCC(=O)NC(CC(C)C)C(=O)OC)nc21 (stereo unspecified),1%,5.2µM*,-19%[10 µM],0%,0%,i
COc1cc(SC)ccc1C(=O)Nc1ncc(C)s1,?,i,2.5µM*,-113%,?,i
CCOc1ccc(C(=O)Nc2cc(-c3nc4ccccc4s3)ccc2OC)cc1,.,7.3µM*,.,.,.,?
COC(=O)c1c(-c2ccc(F)cc2)csc1NC(=O)C1CCCO1 (stereo unspecified),?,?,?,?,-1%,i
